Results taken from PubChem BioAssay (EPA / NIEHS).
Several values for one entry are separate records, joined by “and”; a condition that tells them apart may be missing. Equal values may be shown once. Results filed as inconclusive are left out. Where a structure was tested more than once in an assay, its records may differ in their call. Activity calls are given as the source filed them. How the source made its calls: active means hit-call score of the fitted dose curve at least 0.9, where 1 is the maximum; inconclusive means response in the unintended direction; inactive means score below 0.9.

Tests used:
[1] = target: rat Peripheral-type Benzodiazepine Receptor (PBR), Tspo (gene 24230) (UniProt P16257); assay: NVS_MP_rPBR: NovaScreen (NVS) Membrane Protein Assay for rat Peripheral-type Benzodiazepine Receptor (PBR) (AID 2283335)
Sequence of rat Peripheral-type Benzodiazepine Receptor (PBR), Tspo (gene 24230) (P16257 whole entry, looked up): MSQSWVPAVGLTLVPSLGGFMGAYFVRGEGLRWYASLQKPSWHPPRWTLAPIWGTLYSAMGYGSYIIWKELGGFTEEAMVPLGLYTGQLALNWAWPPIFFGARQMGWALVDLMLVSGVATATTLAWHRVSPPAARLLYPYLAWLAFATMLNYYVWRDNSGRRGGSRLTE
In short: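 Competitive displacement of specific radioligand from rat kidney membrane PBR, read by filtration and scintillation after 1 h. Compounds first tested at 25 uM in duplicate, then in concentration series; signal loss relative to DMSO.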

[2] = target: bovine Estrogen Receptor (ER), ESR1 (gene 407238) (UniProt P49884); assay: NVS_NR_bER: NovaScreen (NVS) Nuclear Receptor Binding Assay for bovine Estrogen Receptor (ER) (AID 2283345);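 further: actives lower the bound radioligand count which means they displace the ER ligand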
Sequence of bovine Estrogen Receptor (ER), ESR1 (gene 407238) (P49884 whole entry, looked up): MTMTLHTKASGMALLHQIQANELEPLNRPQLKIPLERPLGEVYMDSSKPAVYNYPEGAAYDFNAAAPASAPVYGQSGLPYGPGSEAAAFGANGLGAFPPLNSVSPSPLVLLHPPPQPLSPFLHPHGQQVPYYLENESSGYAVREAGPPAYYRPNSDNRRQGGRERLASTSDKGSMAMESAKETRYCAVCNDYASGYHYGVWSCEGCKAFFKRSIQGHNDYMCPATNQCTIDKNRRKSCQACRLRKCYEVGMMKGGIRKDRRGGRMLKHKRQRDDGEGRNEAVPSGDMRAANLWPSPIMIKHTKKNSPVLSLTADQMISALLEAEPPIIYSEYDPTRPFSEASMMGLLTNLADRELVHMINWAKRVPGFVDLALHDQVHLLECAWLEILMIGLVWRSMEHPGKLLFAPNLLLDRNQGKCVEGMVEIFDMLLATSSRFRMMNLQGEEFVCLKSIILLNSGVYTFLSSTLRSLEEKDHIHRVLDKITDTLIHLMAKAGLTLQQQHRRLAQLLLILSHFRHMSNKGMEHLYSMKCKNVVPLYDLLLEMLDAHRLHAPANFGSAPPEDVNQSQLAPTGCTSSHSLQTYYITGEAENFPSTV
In short: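 Scintillation counting of displaced radioligand gave the readout; bovine uterine membrane extract supplied the receptor. Measured 18 h post-dose, normalized to DMSO baseline. Single 25 uM duplicate screen preceded concentration-response follow-up.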

[3] = target: chimpanzee Androgen Receptor (AR), AR (gene 747460) (UniProt O97775); assay: NVS_NR_cAR: NovaScreen (NVS) Nuclear Receptor Binding Assay for chimpanzee Androgen Receptor (AR) (AID 2283346);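 further: radioligand displacement from AR measured by scintillation counting in a cell-free assay; a loss of bound radioligand signal versus DMSO counts as binding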
Sequence of chimpanzee Androgen Receptor (AR), AR (gene 747460) (O97775 whole entry, looked up): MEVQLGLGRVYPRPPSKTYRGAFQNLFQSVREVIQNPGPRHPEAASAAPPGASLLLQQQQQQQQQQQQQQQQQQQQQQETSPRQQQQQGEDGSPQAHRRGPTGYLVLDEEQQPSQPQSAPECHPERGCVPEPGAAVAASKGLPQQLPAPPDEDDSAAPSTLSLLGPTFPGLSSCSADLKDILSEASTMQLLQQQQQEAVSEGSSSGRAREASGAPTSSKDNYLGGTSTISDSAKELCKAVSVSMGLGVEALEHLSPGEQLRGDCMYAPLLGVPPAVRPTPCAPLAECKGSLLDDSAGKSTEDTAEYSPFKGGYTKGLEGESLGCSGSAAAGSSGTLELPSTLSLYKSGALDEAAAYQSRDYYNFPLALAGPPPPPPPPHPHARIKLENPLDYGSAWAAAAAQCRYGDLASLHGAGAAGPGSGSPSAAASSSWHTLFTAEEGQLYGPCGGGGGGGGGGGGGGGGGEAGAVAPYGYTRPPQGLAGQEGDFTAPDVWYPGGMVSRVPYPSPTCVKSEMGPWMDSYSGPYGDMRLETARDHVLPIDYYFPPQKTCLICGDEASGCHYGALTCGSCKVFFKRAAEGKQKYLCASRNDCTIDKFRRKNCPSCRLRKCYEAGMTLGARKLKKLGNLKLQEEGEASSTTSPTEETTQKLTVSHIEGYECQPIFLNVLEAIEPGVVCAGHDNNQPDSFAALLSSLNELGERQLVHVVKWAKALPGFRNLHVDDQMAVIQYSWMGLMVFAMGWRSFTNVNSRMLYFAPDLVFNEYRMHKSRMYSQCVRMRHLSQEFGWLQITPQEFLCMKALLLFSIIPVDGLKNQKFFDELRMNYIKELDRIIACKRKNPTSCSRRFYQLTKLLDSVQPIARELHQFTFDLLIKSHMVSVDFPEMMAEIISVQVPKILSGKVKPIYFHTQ
In short: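 Cell-free competition binding with insect-cell (Sf9/Sf21) extracted chimpanzee AR; scintillation signal from lysate at 72 h. Screened in duplicate at 25 uM, then concentration-response for actives; fitting relative to DMSO.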

[4] = target: Estrogen receptor (Homo sapiens) (UniProt P03372); assay: NVS_NR_hER: NovaScreen (NVS) Nuclear Receptor Binding Assay for human Estrogen Receptor (ER) (AID 2283348)
Sequence of Estrogen receptor (Homo sapiens) (P03372 whole entry, looked up, the tested form may be a part): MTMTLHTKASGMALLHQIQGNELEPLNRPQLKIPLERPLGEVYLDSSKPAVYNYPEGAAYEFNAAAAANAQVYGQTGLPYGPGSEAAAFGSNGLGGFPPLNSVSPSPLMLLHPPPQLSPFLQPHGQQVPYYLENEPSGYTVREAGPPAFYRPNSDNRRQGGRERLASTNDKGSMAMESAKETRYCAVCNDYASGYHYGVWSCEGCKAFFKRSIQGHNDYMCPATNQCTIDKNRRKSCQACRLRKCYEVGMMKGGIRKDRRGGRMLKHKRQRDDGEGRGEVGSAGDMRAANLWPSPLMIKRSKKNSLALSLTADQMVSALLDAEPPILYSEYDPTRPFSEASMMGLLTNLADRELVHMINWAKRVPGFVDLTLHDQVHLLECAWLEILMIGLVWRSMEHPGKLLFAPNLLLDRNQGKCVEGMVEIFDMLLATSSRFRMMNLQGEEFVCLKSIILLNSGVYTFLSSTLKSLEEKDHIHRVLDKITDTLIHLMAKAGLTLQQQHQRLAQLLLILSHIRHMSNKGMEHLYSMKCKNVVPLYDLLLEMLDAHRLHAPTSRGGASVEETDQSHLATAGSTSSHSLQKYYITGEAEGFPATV
In short: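 Cell-free MCF7-derived ER preparation, specific radioligand displaced by test compound, read by scintillation counting 18 h post-dosing. Duplicate single-point 25 uM screen, then concentration-response confirmation; DMSO baseline.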

[5] = target: Estrogen receptor (Homo sapiens) (UniProt P03372); assay: OT_ER_ERaERa_0480: Odyssey Thera (OT) 8-hour HEK293T Protein-Complementation Assay for Estrogen Receptor-alpha/-alpha Homodimer (AID 2283351);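 further: rise in fluorescence from reassembled reporter fragments on ERα LBD homodimer in nucleus or whole cell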
In short: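 Cells were treated for 8 hours, then imaged on a laser scanning plate cytometer. Complementation of reporter fragments fused to the human ERα ligand-binding domain (residues 310-547) in HEK293T gave fluorescence, and gain of signal over vehicle was fitted.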

[6] = target: T1, Estrogen receptor (Homo sapiens) + Estrogen receptor beta (Homo sapiens) (UniProt P03372+Q92731); assay: OT_ER_ERaERb_0480: Odyssey Thera (OT) 8-hour HEK293T Protein-Complementation Assay for Estrogen Receptor-alpha/-beta Heterodimer (AID 2283352)
T1 sequence (P03372 whole entry, looked up, the tested form may be a part): as above
T1 sequence (Q92731 whole entry, looked up, the tested form may be a part): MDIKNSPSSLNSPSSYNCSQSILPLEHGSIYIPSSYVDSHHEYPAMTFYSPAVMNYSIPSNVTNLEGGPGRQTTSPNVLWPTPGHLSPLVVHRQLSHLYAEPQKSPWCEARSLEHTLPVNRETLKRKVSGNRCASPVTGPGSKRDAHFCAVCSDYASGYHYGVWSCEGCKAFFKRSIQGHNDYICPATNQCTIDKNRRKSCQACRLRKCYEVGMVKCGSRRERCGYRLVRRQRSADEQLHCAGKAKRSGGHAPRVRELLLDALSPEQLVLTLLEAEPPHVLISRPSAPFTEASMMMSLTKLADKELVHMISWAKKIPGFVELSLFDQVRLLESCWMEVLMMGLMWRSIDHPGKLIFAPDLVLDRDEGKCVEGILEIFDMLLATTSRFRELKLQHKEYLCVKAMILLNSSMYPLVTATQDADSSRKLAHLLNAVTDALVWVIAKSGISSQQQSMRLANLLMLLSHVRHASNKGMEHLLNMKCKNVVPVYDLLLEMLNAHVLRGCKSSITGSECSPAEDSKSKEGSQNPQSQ
In short: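 Fluorescence increase from reconstituted reporter fragments, quantified by laser scanning cytometer, reflects ER-alpha/ER-beta heterodimer formation in human HEK293T cells. Exposure 8 h; positive-direction fitting against DMSO vehicle.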

[7] = target: T1, Estrogen receptor (Homo sapiens) + Estrogen receptor beta (Homo sapiens); assay: OT_ER_ERaERb_1440: Odyssey Thera (OT) 24-hour HEK293T Protein-Complementation Assay for Estrogen Receptor-alpha/-beta Homodimer (AID 2283356);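 further: heteromer of ER alpha and ER beta binding domains; hits raise reporter fluorescence and both agonists and antagonists give an increase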
In short: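 Fragment complementation between ER alpha (310-547) and ER beta (263-489) ligand-binding domains in HEK293T cells; signal read 24 h post-dosing by laser scanning cytometer. Gain of fluorescence relative to DMSO fitted.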

[8] = target: Estrogen receptor beta (Homo sapiens) (UniProt Q92731); assay: OT_ER_ERbERb_0480: Odyssey Thera (OT) 8-hour HEK293T Protein-Complementation Assay for Estrogen Receptor-beta/-beta Homodimer (AID 2283357);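 further: active means signal gain over DMSO baseline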
Sequence of Estrogen receptor beta (Homo sapiens) (Q92731 whole entry, looked up, the tested form may be a part): as above
In short: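 ER-beta LBD homodimer PCA stably expressed in HEK293T; 8 h compound exposure, then formaldehyde fixation and Draq5 staining. Gain in nuclear/cytoplasmic fluorescence intensity versus DMSO vehicle, read on laser scanning cytometer.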

[9] = target: Androgen Receptor/SRC-1 Co-activator, AR (gene 367) (UniProt P10275); assay: OT_AR_ARSRC1_0960: Odyssey Thera (OT) 16-hour HEK293T Protein-Complementation Assay for Androgen Receptor/SRC-1 Co-activator (AID 2283353);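 further: actives raise the signal above DMSO so potency reflects increased AR and SRC-1 complex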
Sequence of Androgen Receptor/SRC-1 Co-activator, AR (gene 367) (P10275 whole entry, looked up, the tested form may be a part): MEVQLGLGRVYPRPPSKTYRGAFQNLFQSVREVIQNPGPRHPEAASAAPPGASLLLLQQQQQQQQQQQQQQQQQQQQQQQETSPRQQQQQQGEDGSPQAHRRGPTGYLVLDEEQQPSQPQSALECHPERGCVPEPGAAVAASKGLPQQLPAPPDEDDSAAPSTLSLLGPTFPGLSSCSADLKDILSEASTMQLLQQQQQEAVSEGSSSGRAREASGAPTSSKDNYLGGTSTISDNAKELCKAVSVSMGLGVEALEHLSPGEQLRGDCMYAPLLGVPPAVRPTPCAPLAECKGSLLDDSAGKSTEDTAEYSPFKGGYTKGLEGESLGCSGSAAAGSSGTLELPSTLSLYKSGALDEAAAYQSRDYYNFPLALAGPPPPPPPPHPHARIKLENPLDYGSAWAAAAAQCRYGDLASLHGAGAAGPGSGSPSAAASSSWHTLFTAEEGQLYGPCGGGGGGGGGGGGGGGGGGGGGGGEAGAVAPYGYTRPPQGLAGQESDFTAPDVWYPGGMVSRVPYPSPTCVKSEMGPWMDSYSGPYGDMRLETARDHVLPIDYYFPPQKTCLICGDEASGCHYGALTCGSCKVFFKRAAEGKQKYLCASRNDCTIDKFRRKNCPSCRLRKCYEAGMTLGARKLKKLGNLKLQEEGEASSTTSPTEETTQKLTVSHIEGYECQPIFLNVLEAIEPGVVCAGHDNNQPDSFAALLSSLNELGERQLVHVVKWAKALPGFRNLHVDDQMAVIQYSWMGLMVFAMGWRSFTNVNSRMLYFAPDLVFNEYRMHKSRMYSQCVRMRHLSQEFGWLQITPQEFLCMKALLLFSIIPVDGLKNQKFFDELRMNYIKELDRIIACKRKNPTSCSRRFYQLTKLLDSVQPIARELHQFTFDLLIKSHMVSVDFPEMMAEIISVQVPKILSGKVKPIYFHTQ
In short: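 Stable HEK293T line carries AR and SRC-1 each linked to a Venus fragment; chemicals are applied for 16 h, cells imaged at two wavelengths, and the 488 nm nucleus/cytoplasm ratio is taken as the signal, rising relative to DMSO.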

[10] = target: Androgen Receptor/SRC-1 Co-activator, AR (gene 367) (UniProt P10275); assay: OT_AR_ARSRC1_0480: Odyssey Thera (OT) 8-hour HEK293T Protein-Complementation Assay for Androgen Receptor/SRC-1 Co-activator (AID 2283354);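 further: hits raise the complementation signal above DMSO so AC50 marks enhancers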
In short: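 Reconstituted split-Venus YFP signal from AR–SRC-1 interaction, read by imaging 8 h post-dose in stable HEK293T lines. The 488 nm nucleus-to-cytoplasm ratio (≥400 cells/image) was fitted upward against DMSO.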

[11] = target: Retinoic acid receptor alpha (Homo sapiens) (UniProt P10276); assay: NVS_NR_hRAR_Antagonist: NovaScreen (NVS) Nuclear Receptor Binding Assay for human Retinoic Acid Alpha Receptor Antagonism (RAR) (AID 2283358)
Sequence of Retinoic acid receptor alpha (Homo sapiens) (P10276 whole entry, looked up): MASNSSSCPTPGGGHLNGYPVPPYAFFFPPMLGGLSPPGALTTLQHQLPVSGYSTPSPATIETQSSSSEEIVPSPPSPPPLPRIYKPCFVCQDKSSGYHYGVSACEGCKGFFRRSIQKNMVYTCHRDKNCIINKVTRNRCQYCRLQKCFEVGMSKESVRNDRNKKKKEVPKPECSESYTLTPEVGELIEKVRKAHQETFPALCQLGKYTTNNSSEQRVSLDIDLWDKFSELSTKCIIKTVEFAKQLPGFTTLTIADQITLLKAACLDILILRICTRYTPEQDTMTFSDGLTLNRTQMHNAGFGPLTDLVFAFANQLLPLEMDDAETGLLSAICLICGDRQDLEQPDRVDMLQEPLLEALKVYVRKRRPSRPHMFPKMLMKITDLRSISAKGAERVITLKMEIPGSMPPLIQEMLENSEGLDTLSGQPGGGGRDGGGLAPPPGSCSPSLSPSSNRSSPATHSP
In short: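 RARalpha antagonism was read by TR-FRET as loss of binding signal versus DMSO, 2 h after chemical addition, in a biochemical format. Single-concentration duplicates (25 uM) were run first, and actives were retested in concentration series.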

[12] = target: bovine Gamma-Aminobutyric Acid Type A Receptor Agonist (GABAR Agonist), GABRA1 (gene 780973) (UniProt P08219); assay: NVS_LGIC_bGABAR_Agonist: NovaScreen (NVS) Ligand-Gated Ion Channel Assay for bovine Gamma-Aminobutyric Acid Type A Receptor Agonist (GABAR Agonist) (AID 2283338)
Sequence of bovine Gamma-Aminobutyric Acid Type A Receptor Agonist (GABAR Agonist), GABRA1 (gene 780973) (P08219 whole entry, looked up): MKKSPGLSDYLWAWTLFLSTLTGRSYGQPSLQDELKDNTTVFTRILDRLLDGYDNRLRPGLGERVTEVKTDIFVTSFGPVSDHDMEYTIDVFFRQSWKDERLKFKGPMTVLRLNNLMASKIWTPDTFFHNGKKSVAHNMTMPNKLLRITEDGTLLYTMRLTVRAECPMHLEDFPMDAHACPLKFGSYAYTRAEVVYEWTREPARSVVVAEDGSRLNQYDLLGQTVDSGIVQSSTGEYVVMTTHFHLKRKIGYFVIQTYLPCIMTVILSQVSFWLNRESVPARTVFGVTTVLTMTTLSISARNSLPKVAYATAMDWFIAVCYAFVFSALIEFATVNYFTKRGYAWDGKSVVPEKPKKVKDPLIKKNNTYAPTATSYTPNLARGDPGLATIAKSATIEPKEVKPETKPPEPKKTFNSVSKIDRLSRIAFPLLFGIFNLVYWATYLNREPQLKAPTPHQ
In short: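 Radioligand binding to bovine cerebellar membranes in agonist format, read by filter-based scintillation counting after 1 h. Primary screen in duplicate at 25 uM, with actives followed in concentration series. Gain of signal versus DMSO.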

NCBI gene 100848466 = assay: NVS_NR_bPR: NovaScreen (NVS) Nuclear Receptor Binding Assay for bovine Progextron Receptor (PR) (AID 2283343)
In short: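 Competitive radioligand binding with membranes from bovine uterus, scintillation read-out at 18 h post-dose. Compounds first tested in duplicate at 25 uM, then actives in concentration series; loss-of-signal relative to DMSO.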

[13] = target: Estrogen receptor (Homo sapiens) (UniProt P03372); assay: OT_ER_ERaERa_1440: Odyssey Thera (OT) 24-hour HEK293T Protein-Complementation Assay for Estrogen Receptor-alpha/-alpha Homodimer (AID 2283349);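 further: hits raise fluorescence above DMSO for agonists and antagonists alike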
In short: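 HEK293T, stable ERα LBD (aa 310-547) homodimer PCA; 24 h compound exposure; mean fluorescence intensity (nuclear for agonists, nuclear plus cytoplasmic for antagonists) vs vehicle; positive fitting direction, DMSO baseline.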

[14] = NVS_IC_rCaBTZCHL: NovaScreen (NVS) Ion Channel Assay for Calcium Channel, Type L, Benzothiazepine Site (CaBTZCHL) (AID 2283337)
In short: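 Test chemicals were added to rat cortical membranes and incubated 1.5 h with a tritiated or iodinated radioligand for the benzothiazepine site. Bound ligand was separated by filtration and counted. Actives from the 25 uM duplicate screen were retested in concentration series.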

Measured: AC50

Nc1ccc([N+](=O)[O-])cc1Cl
inactive: [1]

CCCCc1ccc(O)cc1
inactive: [2] | [3] | [4]
active: [5] 19.7 µM | [6] 19.7 µM | [7] 31.4 µM | [8] 10.5 µM

CC1(C)CN=C(NN=C(/C=C/c2ccc(C(F)(F)F)cc2)/C=C/c2ccc(C(F)(F)F)cc2)NC1
inactive: [2] | [5] | [6] | [7] | [8]
active: [3] 25 µM | [4] 8.61 µM | [9] 12.7 µM | [10] 44 µM | [11] 25 µM

O=S(=O)(c1ccc(O)cc1)c1ccc(O)cc1
active: [1] 4.76 µM | [2] 15.1 µM | [4] 4.77 µM | [5] 36.7 µM | [6] 21.4 µM | [7] 29.2 µM | [8] 31.2 µM

N#Cc1c(-c2ccc(Cl)cc2)[nH]c(C(F)(F)F)c1Br
active: [1] 0.377 µM

O=C(O)C(Cl)Cl
inactive: [12] | [5]

O=P(OCC(Br)CBr)(OCC(Br)CBr)OCC(Br)CBr (centres undefined)
inactive: [1] | [4] | [5] | [10] | [7] | [8]
active: [1] 0.169 µM | [3] 21.8 µM | [9] 26.7 µM

N#Cc1cc([N+](=O)[O-])ccc1N
active: [1] 25 µM

Nc1cc2c3c(c1)C(c1ccccc1)=N[C@@H](NC(=O)c1cccnc1)C(=O)N3CC2
inactive: [12] | [5] | [7] | [8]

ClC(Cl)(Cl)c1ccccc1
inactive: [2] | [4] | [5] | [6] | [7] | [8]

O=P(Oc1ccccc1)(Oc1ccccc1)Oc1ccccc1
inactive: [12]
active: [1] 1.96 µM | [5] 12.1 µM | [6] 12.2 µM | [7] 12.4 µM | [8] 12.2 µM

CCCCN(CCCC)SN(C)C(=O)Oc1cccc2c1OC(C)(C)C2
inactive: NCBI gene 100848466 | [2] | [4] | [5] | [6] | [7] | [8]

Nc1ccc(Sc2ccc(N)cc2)cc1
inactive: [2]
active: [4] 11 µM

C=CC(=O)OCC(CC)(COC(=O)C=C)COC(=O)C=C
active: [1] 25 µM | [2] 42.2 µM | [4] 13.7 µM
inactive: [4]

CCOP(=S)(OCC)SCn1nnc2ccccc2c1=O
active: [1] 9.51 µM
inactive: [4]

CCCCCCCc1ccc(O)cc1
inactive: [2] | [3] | [4] | [13] | [5] | [6] | [9] | [10] | [7] | [8]
active: [2] 0.106 µM | [4] 18.8 µM | [13] 24.5 µM and 23.2 µM | [5] 26.1 µM and 23.4 µM and 23.6 µM | [6] 12.7 µM and 12.5 µM | [9] 72 µM and 72.7 µM and 73.8 µM | [10] 74.4 µM and 73.3 µM | [7] 15.3 µM and 11.3 µM | [8] 12.2 µM and 13.3 µM and 12.3 µM

c1ccc2c(c1)Nc1ccccc1S2
inactive: [1] | [12] | [2] | [13] | [5] | [6] | [7] | [8]

Cc1ccc2c(c1N)C(=O)c1ccccc1C2=O
inactive: [14] | [2]
active: [1] 1.4 µM
